PubChem BioAssay (NCATS)
Several values for one entry are separate records, joined by “and”; a condition that tells them apart may be missing. Equal entries are not always repeated. Inconclusive results are not listed. Values without a mark were called inactive. The call rests on the fitted dose curve; in most records, active means well fitted curve in the direction sought with a large enough effect; inconclusive means small, poorly fitted or top-dose-only effect, or another doubt; inactive means no such curve, though single readings can be large or run the other way.

Assay: qHTS Assay for Identifying Gametocytocidal Compounds (AID 743244);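 further: actives lower the fluorescent signal which means gametocytes are killed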
Details: P. falciparum 3D7 stage III-V gametocytes, alamarBlue, 72 h; max response: active compounds read low
How it was run: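 In this qHTS viability screen, late-stage 3D7 gametocytes are incubated with compound for 72 h, then with alamarBlue for 24 h; reduced resorufin fluorescence marks killing.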
On the % scale 0 is the no-effect control and ±100 the full control effect.

First: N[C@H](C(=O)O)c1ccc(O)cc1
Second: C[C@H](N)[C@H](O)c1cccc(O)c1
The max response of the first is lower: -1.91% for the first, 5.58% for the second.

Compared with `O=C(O)COc1nn(Cc2ccccc2)c2ccccc12`, `c1ccc(CN(CC2=NCCN2)c2ccccc2)cc1` is lower in max response: 49.6% for the first, -10.1% for the second.

Going from `CC(=O)c1ccc2c(c1)N(CCCN(C)C)c1ccccc1S2` to `O=C(O)CN1C(=O)c2cccc3cccc(c23)C1=O`, the max response rises from -10.5% to 0.25%.

First: C[C@@H]1CCN(C(=O)[C@H](CCCN=C(N)N)NS(=O)(=O)c2cccc3c2NC[C@H](C)C3)[C@@H](C(=O)O)C1
Second: C[C@@H]1CN(c2c(F)c(F)c3c(=O)c(C(=O)O)cn(C4CC4)c3c2F)C[C@H](C)N1
The max response of the first is lower: -0.0233% for the first, 12.6% for the second.

Compared with `NS(=O)(=O)c1cc2c(cc1C(F)(F)F)NC(Cc1ccccc1)NS2(=O)=O` (stereo not drawn), `NS(=O)(=O)c1cc2c(cc1Cl)NC(CSCc1ccccc1)=NS2(=O)=O` is lower in max response: 5.19% for the first, -8.8% for the second.

First: C=CCn1c(=O)n([C@@H]2O[C@H](CO)[C@@H](O)[C@H]2O)c2nc(N)[nH]c(=O)c21
Second: O=c1[nH]cnc2c1ncn2[C@@H]1O[C@H](CO)[C@@H](O)[C@H]1O
The max response of the first is higher: 7.63% for the first, 5.28% for the second.

Going from `NCC(=O)CCC(=O)O` to `N[C@@H](CSSC[C@H](N)C(=O)O)C(=O)O`, the max response rises from 0.855% to 13.6%.

Going from `O=C(O)c1ccccn1` to `OCC(O)CN1CCN(c2ccccc2)CC1` (stereo not drawn), the max response rises from -0.573% to -0.192%.

First: CCCCN(CCCC)CCCOC(=O)c1ccc(N)cc1
Second: CCOc1nc2cccc(C(=O)O)c2n1Cc1ccc(-c2ccccc2-c2nn[nH]n2)cc1
The max response of the first is lower: 0.616% for the first, 5.7% for the second.

Going from `CC1(C)CO[C@@H](CC(=O)O)CN1` to `O=C(O)[C@@H]1CSCN1`, the max response falls from 28.1% to -11.5%.

For `C[C@]12CC[C@@H]3c4ccc(O)cc4CC[C@H]3[C@@H]1CC[C@@H]2OC(=O)CCC1CCCC1`, the max response was -9.98% and 14%.
In the case of `Oc1cn2c(n1)Nc1ccc(Cl)c(Cl)c1C2`, the max response is reported as 2.25% and 14.5%.
With `NC(=O)c1ncn([C@@H]2O[C@H](CO)[C@@H](O)[C@H]2O)c1N` the max response was -0.312% and 4.68%.
